Records with an inconclusive call do not appear. A structure can be active in one record and inactive in another. Calls of active or inactive are those of the source. Rule for the calls: active = hit-call score of the fitted dose curve at least 0.9, where 1 is the maximum; inconclusive = response in the unintended direction; inactive = score below 0.9.
Target: human Phosphodiesterase 10 (PDE10), PDE10A (gene 10846) (UniProt Q9Y233)
Test: NVS_ENZ_hPDE10: NovaScreen (NVS) Enzymatic Assay for human Phosphodiesterase 10 (PDE10) (AID 2283195)
Protocol: NVS_ENZ_hPDE10 is a biochemical, single-readout assay that uses extracted gene-proteins in a cell-free assay. Measurements were taken 1 hour after chemical dosing in a 384-well plate.NVS_ENZ_hPDE10 is one of one assay component(s) measured or calculated from the NVS_ENZ_hPDE10 assay. It is designed to make measurements of enzyme activity, a form of enzyme reporter, as detected with fluorescence intensity signals by Fluorescence and electrophoretic mobility shift technology.Data from the assay component NVS_ENZ_hPDE10 was analyzed into 1 assay endpoint. This assay endpoint, NVS_ENZ_hPDE10, was analyzed in the positive analysis fitting direction relative to DMSO as the negative control and baseline of activity. Using a type of enzyme reporter, loss-of-signal activity can be used to understand changes in the enzymatic activity as they relate to the gene PDE10A. Furthermore, this assay endpoint can be referred to as a primary readout, because this assay has produced multiple assay endpoints where this one serves a enzymatic activity function. To generalize the intended target to other relatable targets, this assay endpoint is annotated to the esterase intended target family, where the subfamily is phosphodiesterase.
Binding assays used specific radioligands (tritiated, iodinated) with non-radioactive competitive displacement ligands in agonist or antagonist protocols (as indicated) and various reference compounds and inhibitors to titrate specific binding to receptors and transporters. Most enzyme assays (CYPs, kinases, phosphatases, proteases, HDACs) used recombinant protein and specific substrates (fluorescence mostly, some colorimetric and radioactive) and inhibitors, followed by a biochemical separation of substrate and product. All assays for the biochemical HTS were initially run in duplicate at a single concentration (10 uM for CYP450 assays and 25 uM for all others). Assay-chemical combinations meeting a pre-defined threshold (e.g., 30% inhibition and other criteria defined below) were then run in singleton concentration-response format with maximum concentration of 20 uM for CYPs and 50 uM for all others. Each assay was run with positive and negative controls, and concurrent controls on every plate. The follow-up (secondary) screen tested active chemical-pairs in concentration series, as well as a few additional assays not tested in the primary screen, some selected negative inactives, and several cases re-run in the concentration series for confirmatory purposes.

Chain of human Phosphodiesterase 10 (PDE10), PDE10A (gene 10846) (Q9Y233 whole entry, looked up): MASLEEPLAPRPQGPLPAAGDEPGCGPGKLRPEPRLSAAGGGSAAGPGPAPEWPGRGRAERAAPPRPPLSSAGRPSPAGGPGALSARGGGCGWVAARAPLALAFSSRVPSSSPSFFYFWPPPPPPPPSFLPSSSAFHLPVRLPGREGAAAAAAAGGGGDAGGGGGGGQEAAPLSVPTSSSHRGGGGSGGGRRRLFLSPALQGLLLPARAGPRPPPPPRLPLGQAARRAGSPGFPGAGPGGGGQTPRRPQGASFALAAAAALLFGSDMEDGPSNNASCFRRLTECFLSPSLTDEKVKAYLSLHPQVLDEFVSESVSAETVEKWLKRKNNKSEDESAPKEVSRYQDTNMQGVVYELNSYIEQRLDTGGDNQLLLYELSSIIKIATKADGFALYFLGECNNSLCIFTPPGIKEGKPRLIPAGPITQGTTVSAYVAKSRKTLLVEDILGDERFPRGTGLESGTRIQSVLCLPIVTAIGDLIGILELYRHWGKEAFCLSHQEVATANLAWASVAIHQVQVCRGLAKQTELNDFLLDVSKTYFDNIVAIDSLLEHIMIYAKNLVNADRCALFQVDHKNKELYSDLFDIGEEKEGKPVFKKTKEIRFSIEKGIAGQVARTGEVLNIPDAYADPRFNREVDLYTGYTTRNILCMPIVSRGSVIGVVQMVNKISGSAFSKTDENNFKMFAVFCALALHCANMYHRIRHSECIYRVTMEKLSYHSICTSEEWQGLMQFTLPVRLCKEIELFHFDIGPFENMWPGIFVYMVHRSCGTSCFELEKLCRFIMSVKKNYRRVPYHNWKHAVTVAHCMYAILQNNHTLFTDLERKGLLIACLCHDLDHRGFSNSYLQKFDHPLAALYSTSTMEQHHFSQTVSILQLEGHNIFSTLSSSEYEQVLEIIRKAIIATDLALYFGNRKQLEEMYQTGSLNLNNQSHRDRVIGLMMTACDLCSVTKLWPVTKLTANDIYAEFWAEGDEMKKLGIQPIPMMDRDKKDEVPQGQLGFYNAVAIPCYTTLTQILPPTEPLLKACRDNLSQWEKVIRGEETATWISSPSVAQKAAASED

| Compound | outcome | AC50 |
| --- | --- | --- |
| CCOC(OCC)C(=O)c1ccccc1 | inactive | – |
| Clc1ccc(Nc2nnc(Cc3ccncc3)c3ccccc23)cc1 | inactive | – |
| CCC1CO1 (stereo not drawn) | – | 6.67 µM (active) |
| CC(=O)CC(C)C | inactive | – |
| CCc1cccc(CC)c1NC(=O)C(=O)O | inactive | – |
| CCCCCCCCC(C)=O | inactive | – |
| O=C1OC2(c3ccccc31)c1cc(I)c(O)c(I)c1Oc1c2cc(I)c(O)c1I | inactive | – |
| O=C(NO)c1ccccc1 | inactive | 7.2 µM (active) |
| CCCCCCCCCCCCOS(=O)(=O)O | – | 25 µM (active) |
| CCCCCCCCCCCCCCCCCC[N+](C)(C)Cc1ccccc1 | inactive | – |
| CCCC=O | inactive | – |
| O=C(NCc1ncc(C(F)(F)F)cc1Cl)c1c(Cl)cccc1Cl | inactive | – |

From PubChem BioAssay (EPA / NIEHS)
